Laboratory results as given in PubChem BioAssay (NCATS).
Inconclusive results are not listed. Where a call stands in place of a potency, no number is given. Active and inactive are the calls of the source. The call rests on the fitted dose curve; in most records, active means well fitted curve in the direction sought with a large enough effect; inconclusive means small, poorly fitted or top-dose-only effect, or another doubt; inactive means no such curve, though single readings can be large; an effect the other way counts as inactive or inconclusive.

Tests used:
[1] = target: Glutathione peroxidase 1 (Homo sapiens) (UniProt P07203); test: Primary qHTS Assay for Inhibitors of Recombinant Selenoprotein Glutathione Peroxidase 1 (GPX1) (AID 1845191); further: nearly all actives have a fitted effect of over 65% in size
Glutathione peroxidase 1 (Homo sapiens), sequence (P07203 whole entry, looked up): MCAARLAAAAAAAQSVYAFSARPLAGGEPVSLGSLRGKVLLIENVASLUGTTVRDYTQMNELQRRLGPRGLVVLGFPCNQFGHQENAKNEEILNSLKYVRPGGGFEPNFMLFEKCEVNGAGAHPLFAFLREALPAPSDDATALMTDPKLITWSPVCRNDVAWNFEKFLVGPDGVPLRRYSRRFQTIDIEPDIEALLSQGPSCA
Summary of the method: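 GR-coupled readout: NADPH consumption tracked by fluorescence, ex 340/em 450 nm, at t=0 and after 15 min at RT. Final mix 10 nM GPX1, 1 mM GSH, 0.5 mM CHP, 0.5 mM NADPH, 100 nM GR, 0.01% BSA, following 30 min enzyme–compound preincubation.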

[2] = target: Luciferin 4-monooxygenase (Photinus pyralis) (UniProt P08659); test: Primary firefly luciferase (FLuc) qHTS assay for identification of artifact compounds. (AID 1845220); further: nearly all actives have a fitted effect of over 60% in size; further: potency means the concentration at half of the fitted maximal effect
Summary of the method: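 D-luciferin and ATP (10 uM each, final) in Tris acetate buffer pH 7.6 were incubated with compounds for 15 min at room temperature. The reaction was started with 10 nM Photinus pyralis luciferase and luminescence read after 5 min. Percent inhibition was fitted to a 4-parameter Hill equation.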

[3] = Primary fluorescence-based thiol-reactive (MSTI) qHTS assay for identification of artifact compounds. (AID 1845221); further: nearly all actives have a fitted effect of over 65% in size; further: potency means the concentration at half of the fitted maximal effect
Summary of the method: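 MSTI probe at 4 uM final in 2% DMSO/PBS pH 7.4; compounds, 1 h at room temperature in dark. Fluorescence Ex/Em 525/598 nm, normalised to Acetyl-MSTI and MSTI, fitted to 4-parameter Hill.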

[4] = tested on: Nanoluciferase (engineered Oplophorus gracilirostris luciferase); test: Primary Nanoluciferase (NLuc) qHTS assay for identification of artifact compounds. (AID 1845222); further: series mostly up to about 54 µM
Summary of the method: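 Diluted conditioned medium from NLuc-expressing S16 cells treated with compounds for 15 min at room temperature, then Nano-Glo substrate added; luminescence read after 5 min. Percent inhibition versus no-enzyme and DMSO controls fitted to 4-parameter Hill equation.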

[5] = Primary redox qHTS assay for identification of artifact compounds. (AID 1845223); further: potency means the concentration at half of the fitted maximal effect
Summary of the method: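 Redox-cycling detection via DTT (250 uM final) oxidation coupled to Amplex Red (25 uM)/HRP (250 mU/mL) in HBSS. 15 min preincubation plus 30 min after DTT, room temperature. Ex/Em 525/598 nm; 4-parameter Hill fit against DMSO and 10 uM DA3003.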

[6] = target: Phospholipid hydroperoxide glutathione peroxidase GPX4 (Homo sapiens) (UniProt P36969); test: Primary qHTS Assay for Inhibitors of Recombinant Selenoprotein Glutathione Peroxidase 4 (GPX4) (AID 1845192); further: nearly all actives have a fitted effect of over 65% in size; further: potency means the concentration at half of the fitted maximal effect
Phospholipid hydroperoxide glutathione peroxidase GPX4 (Homo sapiens), sequence (P36969 whole entry, looked up): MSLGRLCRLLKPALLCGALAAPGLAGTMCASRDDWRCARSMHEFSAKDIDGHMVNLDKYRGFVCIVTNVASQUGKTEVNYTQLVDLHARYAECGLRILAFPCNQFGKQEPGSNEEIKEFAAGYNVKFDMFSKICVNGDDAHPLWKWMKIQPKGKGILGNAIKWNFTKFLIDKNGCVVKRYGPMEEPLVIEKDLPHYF
Summary of the method: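 Steps: GPX4 plus compound, 30 min RT; add GR/GSH/NADPH master mix; start with cumene hydroperoxide; read 340/450 nm fluorescence at 0 and 15 min. Finals were 200 nM GPX4, 1 mM GSH, 0.5 mM CHP, 0.5 mM NADPH, 100 nM GR.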

SMILES | Potency [1] | Potency [2] | Potency [3] | Potency [4] | Potency [5] | Potency [6]
CN[C@@H]1[C@H](O[C@H]2[C@H](O[C@@H]3[C@@H](O)[C@H](O)[C@@H](N=C(N)N)[C@H](O)[C@H]3N=C(N)N)O[C@@H](C)[C@]2(O)CO)O[C@@H](CO)[C@H](O)[C@H]1O | inactive | inactive | inactive | inactive | inactive | –
COc1ccc(C#Cc2ccc(C(=O)N3CCC[C@@H](O)C3)c(F)c2)cc1 | inactive | inactive | inactive | inactive | inactive | –
CCC(CC)Nc1nc(C)c(-c2ccc(OC(F)(F)F)cc2OC)nc1OC | inactive | inactive | – | inactive | inactive | –
COc1cc2c(cc1OC(C)C)[C@H](c1ccc(Cl)cc1)N(c1ccc(N(C)CC3CCC(N4CCN(C)C(=O)C4)CC3)cc1)C(=O)C2 (stereo partly specified) | inactive | inactive | – | inactive | inactive | –
CN(C)C(=O)Nc1cc(-c2ccccc2)ccc1N(C)C | inactive | – | 2.38 µM (active) | inactive | inactive | –
COc1ccc(CNCc2cccc3ccccc23)cc1 | inactive | inactive | inactive | – | inactive | –
COc1ccc2c(c1)C(C(=O)N(Cc1ccc(N(C)C)cc1)c1ccc(C(C)C)cc1)CCC2 (stereo unspecified) | inactive | inactive | – | inactive | inactive | –
CC(=O)OC(C)(C)/C=C/C(=O)C(C)(O)C1C(O)CC2(C)C3CC=C(C(C)(C)C(=O)O)C(CC(=O)O)C3(C)C(=O)CC12C (stereo unspecified) | inactive | inactive | inactive | inactive | inactive | –
CC(C)(C)CC(=O)OCC(=O)[C@@]12OC(C)(C)O[C@@H]1C[C@H]1[C@@H]3CCC4=CC(=O)C=C[C@]4(C)[C@@]3(F)[C@@H](O)C[C@@]12C | – | – | – | – | – | inactive
CCCCc1ccc(NS(=O)(=O)c2ccc(F)cc2)cc1 | inactive | inactive | inactive | inactive | inactive | –
COc1ccc2cc(-c3cc(-c4cc(Cl)cc(Cl)c4)nn3C(C)c3ccc(C(=O)NCCC(=O)O)cc3)ccc2c1 (stereo unspecified) | inactive | inactive | inactive | inactive | inactive | –
C#CC(=O)N(c1ccc(OC)cc1OC)C(C(=O)NCC(=O)OCC)c1cccs1 (stereo unspecified) | inactive | inactive | inactive | inactive | inactive | –
Cn1sc(=O)n(Cc2ccccc2)c1=O | inactive | – | inactive | – | inactive | –
COc1ccc(C(=O)O[C@H]2C=COC=C3C=C4C(=O)N(C)C(=S)C(=O)N4[C@@H]32)cc1Oc1cc(C=O)ccc1O | – | inactive | inactive | inactive | inactive | 3.13 µM (active)
CC(NC(=O)Cc1cc(F)cc(F)c1)C(=O)NC1C(=O)N(C)c2ccccc2-c2ccccc21 (stereo unspecified) | – | inactive | inactive | inactive | inactive | inactive
CC[C@@H](Nc1c(Nc2cccc(C(=O)N(C)C)c2O)c(=O)c1=O)c1cc(C(C)C)co1 | – | inactive | 2.38 µM (active) | inactive | inactive | inactive
Cc1nc(NC(=O)N2CCCC2C(N)=O)sc1-c1ccnc(C(C)(C)C(F)(F)F)c1 (stereo unspecified) | – | inactive | inactive | inactive | inactive | inactive
COc1ccc(C(=O)Nc2c(Cl)cncc2Cl)cc1OC1CCCC1 | – | inactive | inactive | inactive | inactive | inactive
O=C(c1ccc(F)cc1)N1CCCC(c2nc(-c3ccc(F)cc3)no2)C1 (stereo unspecified) | – | inactive | inactive | – | inactive | inactive
CO[C@H]1O[C@@H]2O[C@@]3(C)CCC4[C@H](C)CCC([C@H]1C)[C@]42OO3 (stereo partly specified) | – | inactive | inactive | inactive | inactive | inactive
CCCCCCOC(=O)/N=C(\N)c1ccc(NCc2nc3cc(C(=O)N(CCC(=O)OCC)c4ccccn4)ccc3n2C)cc1 | – | inactive | inactive | inactive | inactive | inactive
O=C(O)CSc1cc(NS(=O)(=O)c2ccc(Br)cc2)c2ccccc2c1O | – | inactive | 0.474 µM (active) | – | 5.32 µM (active) | inactive
CN(CC1COCCO1)S(=O)(=O)Nc1ccc2ccc3ncc(-c4cnn(C)c4)cc3c(=O)c2c1 (stereo unspecified) | – | inactive | inactive | inactive | inactive | inactive
Cc1nc2c(C(F)(F)F)cccc2nc1-c1ccc(-c2cccc(S(C)(=O)=O)c2)cc1 | – | inactive | inactive | inactive | inactive | inactive
CC(OC1OCCN(Cc2n[nH]c(=O)[nH]2)C1c1ccc(F)cc1)c1cc(C(F)(F)F)cc(C(F)(F)F)c1 (stereo unspecified) | – | inactive | inactive | inactive | inactive | inactive
C/C=C/C=C/C(=O)O[C@@H]1C=C2COC(=O)[C@]2(O)[C@@]2(C)CCCC(C)(C)[C@H]12 | – | inactive | inactive | inactive | inactive | inactive
Cc1cc(OCCCS(C)(=O)=O)cc(C)c1-c1cccc(COc2ccc3c(c2)OCC3CC(=O)O)c1 (stereo unspecified) | – | inactive | inactive | – | inactive | inactive
C/C=C(/C=C(C)/C=C/C=C/C=C(\C)C(=O)C12OC1C(O)(CCO)NC2=O)C(=O)OC (stereo unspecified) | – | inactive | inactive | inactive | inactive | inactive
O=C(COc1ccc2ccccc2c1Br)Nc1cccnc1 | – | 6.01 µM (active) | inactive | inactive | inactive | inactive
